Source: PubChem BioAssay (NCI)
The panel holds about 83,000 compounds, 20% with a hit somewhere; the sample as a whole holds those more often.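 Each cell line was grown in a 96-well plate and treated with one concentration of compound for 48 hours. Values below 10 were considered active.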 Values without a mark were called inactive. Calls of active or inactive are those of the source.

These compounds were tested on SF-295 CNS (assay: NCI-60 one-dose screen, 48 h (100 = growth as untreated, 0 = no growth, -100 = all killed)). Details: 10 µM.

Row | Compound | growth
1 | N#CC1(Nc2ccc3c4c(cccc24)CC3)CCCCC1 | 98.8%
2 | CCCC1(c2ccccc2)NC(=O)NC1=O (stereo unspecified) | 122%
3 | O=C(NN=C1CCCCC1)C(=O)NN=C1CCCCC1 | 113%
4 | CC1CCCC(CC(N)=O)CC1 (stereo unspecified) | 89.4%
5 | CC(=O)OC(OC(C)=O)C1CCCO1 (stereo unspecified) | 112%
6 | CCOc1ccc(/C=N/N=C(N)N)cc1OCC | 95.9%
7 | COc1ccc2c(NCCCCCCCCNc3c4ccccc4nc4cc(OC)ccc34)c3ccccc3nc2c1 | -92.1% (active)
8 | Nc1ncnc2[nH]ncc12 | 21%
9 | Cc1ccc(C(=O)c2ccccc2)c(C)c1 | 136%
10 | O=C(c1ccc(Cl)cc1)c1ccccc1Cl | 92.3%
11 | COc1cc2c(cc1O)CC[C@@H]1C2CC[C@@]2(C)C1CC[C@@H]2O (stereo partly specified) | 25.2%
12 | CC(=O)OCC1=CC2OC(=O)C3=COC(OC4OC(CO)C(O)C(O)C4O)C1C32 (stereo unspecified) | 112%
13 | CC1(C)N=C(N)N=C(N)N1c1cccc(Br)c1 | -8.36% (active)
14 | C/C(=C\c1ccc([N+](=O)[O-])cc1)C(=O)O | 98.4%
15 | Oc1ccccc1-c1nnco1 | 112%
16 | CO[C@H]1C[C@@H]2CC[C@@H](C)[C@@](O)(O2)C(=O)C(=O)N2CCCC[C@H]2C(=O)O[C@H]([C@H](C)C[C@@H]2CC[C@@H](O)[C@H](OC)C2)CC(=O)[C@H](C)C=C(C)[C@@H](O)[C@@H](OC)C(=O)[C@H](C)C[C@H](C)/C=C/C=C/C=C1C | 23%
